Source: PubChem BioAssay (National Center for Advancing Translational Sciences (NCATS))
Rows were chosen to be rich in hits. Some 10% of all compounds tested hit in one or more screens of this group.
G9a inh: blocks human histone lysine methyltransferase G9a | AID 504332 | G9a H3K9 monomethylation, AlphaScreen, 2 h | 8.8% of 350,000 active | Potency, µM (highest dose often 102 µM), inactives show at the highest dose activity, negative = inhibition, most hits filed as inhibitors; also: % is scaled to controls: 0 for no effect and ±100 for the full control effect; nearly all actives have a fitted effect of over 75% in size
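Chemiluminescent proximity detection of H3K9 monomethylation, read after 10 min bead incubation in the dark. Reaction: 20 nM G9a, 500 nM biotin-H3K9 peptide, 20 uM SAM cofactor, 2 h, room temperature, following 15 min enzyme-compound preincubation.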
JMJD2A Tudor: JMJD2A Tudor domain (human) inhibition; O75164; AlphaScreen JMJD2A-Tudor / H3K4me3 peptide binding; Potency, µM (top dose mostly 114 µM), without a hit: at the highest dose activity change, negative = inhibition, most hits filed as inhibitors; 4.4% of 390,000 active; AID 504339; also: % is scaled to controls: 0 for no effect and ±100 for the full control effect; nearly all actives have a fitted effect of over 50% in size
HP1b chromo inh: inhibitors of HP1-beta chromodomain binding to methylated histone tails | P83916 | AlphaScreen HP1-beta / biotin-H3K9me3 peptide binding | Potency, µM (top dose mostly 114 µM), for the others: at the highest dose activity change, negative = inhibition, hits mostly inhibitors | 0.56% of 390,000 active | AID 540317; also: nearly all actives have a fitted effect of over 70% in size
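HP1-beta protein (50 nM final) preincubated 30 min at room temperature with biotinylated H3(1-18)K9me3 peptide (50 nM) in PBS pH 7.4, 0.01% Tween-20, then compound added for 30 min. AlphaScreen streptavidin donor/nickel chelate acceptor beads (10 ug/mL final), 30 min dark, luminescence read.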
BAZ2B inh: blocks human BAZ2B. Q9UIF8. AlphaScreen BAZ2B-H3K14Ac peptide displacement. Potency, µM (doses to about 114 µM), for the others: at the highest dose activity change, negative = inhibition, actives largely listed as inhibitors. 4.4% of 360,000 active. AID 504333; also: % is scaled to controls: 0 for no effect and ±100 for the full control effect; nearly all actives have a fitted effect of over 60% in size
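AlphaScreen luminescence quantifies BAZ2B engagement of H3K14Ac peptide; the protein and biotinylated peptide are both at 50 nM final, buffer PBS pH 7.4 with 0.01% Tween-20, all steps at room temperature.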
L3MBTL1 block: L3MBTL1 (human) inhibition | 0.66% of 230,000 active | AlphaScreen L3MBTL1–H3K9me1 peptide binding | Q9Y468 | Potency, µM (titrated, usually from 57.1 µM), without a hit: at the top dose activity, negative = inhibition, hits mostly inhibitors | AID 485360; also: % is scaled to controls: 0 for no effect and ±100 for the full control effect; nearly all actives have a fitted effect of over 60% in size
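L3MBTL1 (50 nM) pre-complexed 30 min with biotinylated H3(1-15)K9me1 peptide (75 nM), then compounds added for 30 min at room temperature; AlphaScreen streptavidin donor/nickel chelate acceptor beads (10 ug/mL final) read after 30 min dark incubation.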
GLS inhibitor: inhibitors of human glutaminase (GLS) | O94925 | GLS enzymatic activity, qHTS titration | Potency, µM (titrated, usually from 45.5 µM), for inactives: at the top dose activity change, negative = inhibition, most hits filed as inhibitors | 0.21% of 410,000 active; also: % is scaled to controls: 0 for no effect and ±100 for the full control effect
Target sequence (O94925 whole entry, looked up): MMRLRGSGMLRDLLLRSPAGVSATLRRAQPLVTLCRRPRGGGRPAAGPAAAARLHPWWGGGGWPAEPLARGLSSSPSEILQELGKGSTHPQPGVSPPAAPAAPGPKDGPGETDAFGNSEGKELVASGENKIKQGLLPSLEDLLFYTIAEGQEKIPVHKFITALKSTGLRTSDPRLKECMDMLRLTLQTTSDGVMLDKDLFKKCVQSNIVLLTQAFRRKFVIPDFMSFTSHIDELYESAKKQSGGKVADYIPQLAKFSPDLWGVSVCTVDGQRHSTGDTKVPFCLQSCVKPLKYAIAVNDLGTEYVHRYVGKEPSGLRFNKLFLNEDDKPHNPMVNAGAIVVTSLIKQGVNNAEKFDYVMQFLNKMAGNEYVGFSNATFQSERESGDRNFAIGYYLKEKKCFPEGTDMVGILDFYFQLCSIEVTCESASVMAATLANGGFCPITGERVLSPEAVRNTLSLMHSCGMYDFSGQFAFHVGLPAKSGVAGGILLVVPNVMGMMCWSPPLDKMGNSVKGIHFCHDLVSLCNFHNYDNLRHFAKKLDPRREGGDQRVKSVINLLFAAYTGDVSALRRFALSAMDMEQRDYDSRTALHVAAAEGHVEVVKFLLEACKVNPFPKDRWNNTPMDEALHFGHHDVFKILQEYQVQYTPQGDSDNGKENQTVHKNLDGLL
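hKGA; 45 mM KH2PO4 pH 8.2 + 0.02% Tween-20; cpd via pin tool; 1 mM Gln soln; GluOx/HRP/Amplex Red; RT 30 min; fluor. t0 & final.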
Numbers without * were called inactive; ! = not active in a repeat; [ ] = remark or other dose. Calls follow the shape of the dose curve; as a rule, active = well fitted curve in the direction sought with a large enough effect; inconclusive = small, poorly fitted or top-dose-only effect, or another doubt; inactive = no such curve, though single readings can be large; an effect the other way counts as inactive or inconclusive. Potency is read from the fitted curve at half-maximal effect.

For COc1ccc(-c2noc(N3CCC(C(=O)N4CCN(c5cccc(OC)c5)CC4)CC3)n2)cc1 the results were G9a inh -10%[59 µM], JMJD2A Tudor -18%, HP1b chromo inh 15%[57 µM], BAZ2B inh -19% and GLS inhibitor 6%.
For FC(F)(F)c1ccccc1CN1CCC(Cc2ccccc2)CC1 the results were G9a inh 22µM*, JMJD2A Tudor 13µM*, HP1b chromo inh inconclusive, BAZ2B inh 1%, L3MBTL1 block 22% and GLS inhibitor -5%.
Screening Cc1ccc(C)c(OCCCC(=O)Nc2ccccc2C(N)=O)c1 returned G9a inh 50µM*, JMJD2A Tudor -22%, HP1b chromo inh 26%, BAZ2B inh 7%, L3MBTL1 block -10% and GLS inhibitor -2%.
For Cc1cc(Br)ccc1NC(=O)C1C2CCC(O2)C1C(=O)O (stereo unspecified) the results were G9a inh 32µM*, JMJD2A Tudor -5%, HP1b chromo inh 64%, BAZ2B inh -1%, L3MBTL1 block 4% and GLS inhibitor -2%.
Screening CCCN(CCC)CC(O)Cn1cc(/C=C/C(=O)c2ccc(C)cc2)c2ccccc21 (stereo unspecified) returned G9a inh -54%[59 µM], JMJD2A Tudor inconclusive, HP1b chromo inh -1%, BAZ2B inh 22µM* and GLS inhibitor 14%.
For COc1cc(Cl)c(C)cc1NC(=O)Cn1c2ncccc2c(=O)n1-c1ccccc1 the results were G9a inh 9%[59 µM], JMJD2A Tudor inconclusive, HP1b chromo inh -7%, BAZ2B inh 2% and GLS inhibitor -8%.
For CCOC(=O)C1CCCN(Cc2nc(N)nc(Nc3ccc(OC)cc3)n2)C1 (stereo unspecified) the results were G9a inh -8%[12.7 µM], JMJD2A Tudor 20µM*, HP1b chromo inh -22%, BAZ2B inh inconclusive and GLS inhibitor 41%.
Screening Cc1ccc(C)c(OCC(=O)Nc2c(C)n(C)n(-c3ccccc3)c2=O)c1 returned G9a inh 1%[12.7 µM], JMJD2A Tudor -15%, HP1b chromo inh 24%, BAZ2B inh 1%, L3MBTL1 block 5% and GLS inhibitor 1%.
C=CCNC(=S)N/N=C/c1cn(C)c2ccccc12 was read as JMJD2A Tudor 56µM*, HP1b chromo inh inconclusive, BAZ2B inh -25% and GLS inhibitor inconclusive.
CC(=O)C(C(C)=O)C(NC(=O)c1cccnc1)(C(F)(F)F)C(F)(F)F was read as G9a inh -16%[59 µM], JMJD2A Tudor 3.5µM*, HP1b chromo inh 20%, BAZ2B inh -24%, L3MBTL1 block -6% and GLS inhibitor inconclusive.
For COc1ccc(Nc2cc(C(=O)NCCCN3CCOCC3)c3ccccc3n2)cc1OC the results were G9a inh -12%[59 µM], JMJD2A Tudor inconclusive, HP1b chromo inh 9%, BAZ2B inh -37% and GLS inhibitor 1%.
`COc1cc(C2/C(=C(\O)c3ccc4c(c3)OCCO4)C(=O)C(=O)N2Cc2ccccc2)ccc1O` (stereo unspecified) gave JMJD2A Tudor -32%, HP1b chromo inh 3%, BAZ2B inh 50µM* and GLS inhibitor 4%.
`OCCn1c(-c2ccc(F)cc2)csc1=Nc1ccccc1` gave G9a inh 20µM*, JMJD2A Tudor inconclusive, HP1b chromo inh inconclusive, BAZ2B inh 25µM*, L3MBTL1 block -24% and GLS inhibitor -4%.
For C=CCNCCCCOc1ccc(C)cc1[N+](=O)[O-] the results were G9a inh 13µM*, JMJD2A Tudor 7.9µM*, HP1b chromo inh 18µM*, BAZ2B inh 56µM*, L3MBTL1 block 2% and GLS inhibitor -11%.
`COCCNC(=S)N1CCC(c2nc(-c3ccc(N(C)C)cc3)no2)CC1` gave G9a inh inconclusive, JMJD2A Tudor inconclusive, HP1b chromo inh -33%, BAZ2B inh 56µM*, L3MBTL1 block inconclusive and GLS inhibitor 46%.
CCOC(=O)c1noc2ncnc(Nc3cc(Cl)c(OC)cc3OC)c12 was read as G9a inh 8%[59 µM], JMJD2A Tudor -21%, HP1b chromo inh -18%, BAZ2B inh -14% and GLS inhibitor -13%.
Screening CCN(CC(=O)Nc1ccc2c(c1)OCCO2)CC(=O)Nc1ccccc1C(F)(F)F returned JMJD2A Tudor 5µM*, HP1b chromo inh 28µM*, L3MBTL1 block -7% and GLS inhibitor 0%.
`O=C(Cc1ccccc1)NC(c1ccco1)c1c(O)ccc2ccccc12` (stereo unspecified) gave G9a inh 50µM*, JMJD2A Tudor inconclusive, HP1b chromo inh -3%, BAZ2B inh inconclusive, L3MBTL1 block -17% and GLS inhibitor 20%.
CCOc1c(OC(C)=O)ccc(/C=C2\N=C(SCC)SC2=O)c1[N+](=O)[O-] was read as JMJD2A Tudor 79µM*, HP1b chromo inh 14µM*, BAZ2B inh 45µM*, L3MBTL1 block -8% and GLS inhibitor 47%.
Screening Cc1cccc(CN2C(=O)/C(=C\c3ccc(C(=O)NCCN4CCOCC4)cc3)Sc3ccccc32)c1 returned JMJD2A Tudor inconclusive, HP1b chromo inh 9%, BAZ2B inh inconclusive and GLS inhibitor 6%.
CN(C)CCC(=O)c1cccc(Br)c1 was read as G9a inh 2µM*, JMJD2A Tudor -22%, HP1b chromo inh inconclusive, BAZ2B inh -22%, L3MBTL1 block -11% and GLS inhibitor 3%.
`CSc1ccc(N/N=C(/C#N)S(=O)(=O)C(C)(C)C)cc1` gave G9a inh 50µM*, JMJD2A Tudor -26%[11.4 µM], HP1b chromo inh inconclusive, BAZ2B inh inconclusive and GLS inhibitor 13%.
O=C(COc1ccc(S(=O)(=O)N2CCOCC2)cc1)N1CCOCC1 was read as G9a inh -10%[59 µM], JMJD2A Tudor -15%, HP1b chromo inh 12%, BAZ2B inh -4%, L3MBTL1 block -2% and GLS inhibitor 1%.
`Clc1ccc(CN2CCN(c3ncccn3)CC2)cc1` gave JMJD2A Tudor 13µM*, HP1b chromo inh 12%, BAZ2B inh inconclusive, L3MBTL1 block 4% and GLS inhibitor -10%.
Screening c1nc(N2CCC(N3CCCC3)CC2)c2cc(-c3ccc4c(c3)OCO4)ccc2n1 returned JMJD2A Tudor -13%.
Screening CCOC(=O)C1CCCN(CCC(=O)Nc2ccc(Br)cc2)C1 (stereo unspecified) returned JMJD2A Tudor 3%, HP1b chromo inh 33%, BAZ2B inh -4%, L3MBTL1 block 9% and GLS inhibitor 5%.
O=C(Nc1ccc(Cl)cc1F)c1oc(=O)c2ccccc2c1-c1ccccc1 was read as G9a inh 22%[59 µM], JMJD2A Tudor 5%, HP1b chromo inh 48% and GLS inhibitor 4%.
